The results in this text go back to PubChem BioAssay (EPA / NIEHS).

Assay [1] has as its target human Peroxisome Proliferator-activated Receptor alpha (PPARa), PPARA (gene 5465) (UniProt Q07869). Kind of assay: ATG_PPARa_TRANS: Attagene TRANS-FACTORIAL HepG2 Assay for human Peroxisome Proliferator-activated Receptor alpha (PPARa) (AID 2283001).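 As to AC50: potency for gain of reporter signal over DMSO so agonist or activator.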 Summed up: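 Reporter transcripts from GAL4-UAS units in transfected HepG2 were quantified 24 h after dosing. Detection used reverse transcription, PCR, fluorescent primer extension and capillary electrophoresis, with DMSO as baseline.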

Read-out in assay [2]: Intercellular Adhesion Molecule 1 (ICAM1), ICAM1 (gene 3383)
The assay is described as follows: BSK_3C_ICAM1: BioMAP Diversity Plus: 3C Assay for Intercellular Adhesion Molecule 1 (ICAM1) Biomarker Activity (AID 2283003; active = hit-call score of the fitted dose curve at least 0.9, where 1 is the maximum; inactive = score below 0.9). The following applies: primary human endothelial cells (HUVEC); actives raise or lower the signal. Summed up: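 Primary human umbilical vein endothelial cells in the BioMAP 3C system were exposed to chemicals for 24 h, then ICAM-1 was quantified by ELISA. Activity was fitted bidirectionally against the DMSO negative control baseline.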

A short description of assay [3]: BSK_3C_Proliferation: Cell Proliferation Assessment in the BioMAP Diversity Plus: 3C Assay (AID 2283006; active = hit-call score of the fitted dose curve at least 0.9, where 1 is the maximum; inactive = score below 0.9;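 as to AC50: potency may reflect either rise or fall in cell number versus DMSO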). As to conditions: primary human endothelial cells (HUVEC). Summed up:
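Human umbilical vein endothelial cells were grown sub-confluent and exposed to chemical for 48 h, then fixed with 10% TCA and stained with 0.1% sulforhodamine B; absorbance at 560 nm gave relative cell number, fitted bidirectionally against DMSO baseline.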

Assay [4] deals with Peroxisome proliferator-activated receptor gamma (Homo sapiens) (UniProt P37231). The assay is described as follows: ATG_PPARg_TRANS: Attagene TRANS-FACTORIAL HepG2 Assay for human Peroxisome Proliferator-activated Receptor-gamma (PPARg) (AID 2283007). Summed up:
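Human hepatoma HepG2, transient MRTU transfection, 24 h treatment. mRNA reporter signal by RT-PCR plus capillary electrophoresis, fluorescence detection; fitted for increase over DMSO negative control.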

Assay [5] concerns the target Nuclear receptor subfamily 1 group I member 2 (Homo sapiens) (UniProt O75469). Kind of assay: ATG_PXR_TRANS: Attagene TRANS-FACTORIAL HepG2 Assay for human Pregnane X Receptor (PXR) (AID 2283008). A digest of the protocol: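 HepG2 cells transiently transfected with GAL4-UAS reporter units and PXR-Gal4 chimera, exposed 24 h. Reporter mRNA quantified by RT-PCR, fluorescent labelling, HpaI digestion and capillary electrophoresis; gain of signal vs DMSO.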

For assay [6], the target named is human Retinoic Acid Receptor gamma (RARg), RARG (gene 5916) (UniProt P13631). Kind of assay: ATG_RARg_TRANS: Attagene TRANS-FACTORIAL HepG2 Assay for human Retinoic Acid Receptor gamma (RARg) (AID 2283009). Summed up:
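HepG2 cells transiently transfected with multiplexed reporter units expressing chimeric RARg-GAL4 and GAL4-UAS-driven reporters; 24 h compound exposure. Reporter mRNA quantified by RT-PCR with fluorescent labelling and capillary electrophoresis; gain-of-signal fitted relative to DMSO baseline.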

The target of assay [7] is human RAR-related Orphan Receptor gamma (RORg), RORC (gene 6097) (UniProt P51449). Kind of assay: ATG_RORg_TRANS: Attagene TRANS-FACTORIAL HepG2 Assay for human RAR-related Orphan Receptor gamma (RORg) (AID 2283011).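 As to AC50: potency for induction of reporter transcripts above DMSO so activators.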 A digest of the protocol: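 Activity is scored as increase in GAL4-UAS reporter mRNA over DMSO, detected by fluorescent RT-PCR and capillary electrophoresis in HepG2 cells transiently expressing a RORg-Gal4 chimera, 24 h after dosing.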

Assay [8] has as its target Retinoic acid receptor RXR-alpha (Homo sapiens) (UniProt P19793). The assay is described as follows: ATG_RXRa_TRANS: Attagene TRANS-FACTORIAL HepG2 Assay for human Retinoid X Receptor alpha (RXRa) (AID 2283012). Summed up: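 HepG2 cells transiently transfected with multiplexed GAL4-UAS reporter units and chimeric NR-GAL4 fusions, dosed 24 h. Reporter mRNA measured by RT-PCR, FAM labelling, HpaI digestion and capillary electrophoresis; gain-of-signal fitted relative to DMSO baseline.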

Read-out in assay [9]: E-selectin (Homo sapiens) (UniProt P16581)
The assay is described as follows: BSK_3C_Eselectin: BioMAP Diversity Plus: 3C Assay for Eselectin Biomarker Activity (AID 2283015; active = hit-call score of the fitted dose curve at least 0.9, where 1 is the maximum; inactive = score below 0.9;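 also: cell surface E-selectin protein quantified by ELISA 24 h after dosing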). The following applies: primary human endothelial cells (HUVEC); actives raise or lower the signal. Summed up: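 Human vascular endothelium from umbilical vein is exposed to test chemicals for 24 h. E-selectin levels are read by ELISA and compared with DMSO controls.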

Read-out in assay [10]: Interleukin-1 alpha (IL1a), IL1A (gene 3552)
The assay is described as follows: BSK_BE3C_IL1a: BioMAP Diversity Plus: BE3C Assay for Interleukin-1 alpha (IL1a) Biomarker Activity (AID 2283016; active = hit-call score of the fitted dose curve at least 0.9, where 1 is the maximum; inactive = score below 0.9). As to conditions: primary human bronchial epithelial cells; actives raise or lower the signal. Summed up: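 Human primary bronchial epithelial cells (BE3C system) were dosed with compound and IL-1a measured by ELISA 24 h later. Activity was fitted bidirectionally against DMSO baseline; cytotoxicity was tracked in parallel cultures by SRB total-protein staining.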

Read-out in assay [11]: Monocyte Chemoattractant Protein-1 (MCP1), CCL2 (gene 6347)
The assay is described as follows: BSK_3C_MCP1: BioMAP Diversity Plus: 3C Assay for Monocyte Chemoattractant Protein-1 (MCP1) Biomarker Activity (AID 2283017; active = hit-call score of the fitted dose curve at least 0.9, where 1 is the maximum; inactive = score below 0.9). As to conditions: primary human endothelial cells (HUVEC); actives raise or lower the signal. A digest of the protocol:
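Endothelial cells from human umbilical vein are dosed with chemical, cultured 24 h, then assayed for MCP-1 by ELISA; both increases and decreases are modelled against DMSO controls.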

Read-out in assay [12]: Monocyte Chemoattractant Protein-1 (MCP1), CCL2 (gene 6347)
Kind of assay: BSK_4H_MCP1: BioMAP Diversity Plus: 4H Assay for Monocyte Chemoattractant Protein-1 (MCP1) Biomarker Activity (AID 2283018; active = hit-call score of the fitted dose curve at least 0.9, where 1 is the maximum; inactive = score below 0.9). As to conditions: primary human endothelial cells (HUVEC); actives raise or lower the signal. Summed up: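 Human umbilical vein endothelial cells (4H system) dosed with chemical; MCP-1 measured by ELISA 24 h after dosing. Bidirectional curve fitting against DMSO negative control as baseline; parallel SRB total-protein staining tracks overt cytotoxicity.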

Read-out in assay [13]: Human Leukocyte Antigen - DR isotype (HLADR), HLA-DRA (gene 3122)
The assay is described as follows: BSK_3C_HLADR: BioMAP Diversity Plus: 3C Assay for Human Leukocyte Antigen - DR isotype (HLADR) Biomarker Activity (AID 2283019; active = hit-call score of the fitted dose curve at least 0.9, where 1 is the maximum; inactive = score below 0.9;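 as to outcome: ELISA of cell-surface HLA-DR on HUVEC 24 h after dosing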). The following applies: primary human endothelial cells (HUVEC); actives raise or lower the signal. A digest of the protocol: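 Endothelial cells from human umbilical vein are treated with test chemical; after 24 h, HLA-DR levels are measured by ELISA. Data are fitted in both directions using DMSO as the baseline.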

Read-out in assay [14]: Interleukin-8 (IL8), CXCL8 (gene 3576)
The assay is described as follows: BSK_3C_IL8: BioMAP Diversity Plus: 3C Assay for Interleukin-8 (IL8) Biomarker Activity (AID 2283020; active = hit-call score of the fitted dose curve at least 0.9, where 1 is the maximum; inactive = score below 0.9). As to conditions: primary human endothelial cells (HUVEC); actives raise or lower the signal. Summed up:
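Primary human umbilical vein endothelial cells (3C system) were exposed to test chemical for 24 h, then IL-8 was quantified by ELISA. Responses were fitted bidirectionally against DMSO vehicle as baseline.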

Read-out in assay [15]: Monokine induced gamma interferon (MIG), CXCL9 (gene 4283)
Kind of assay: BSK_3C_MIG: BioMAP Diversity Plus: 3C Assay for Monokine induced gamma interferon (MIG) Biomarker Activity (AID 2283021; active = hit-call score of the fitted dose curve at least 0.9, where 1 is the maximum; inactive = score below 0.9). As to conditions: primary human endothelial cells (HUVEC); actives raise or lower the signal. A digest of the protocol: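 Primary human umbilical vein endothelial cells in the 3C system were exposed to chemical for 24 h, after which MIG was quantified by ELISA. Activity was fitted bidirectionally against DMSO as negative control and baseline.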

Assay [16] addresses human Peroxisome Proliferator-activated Receptor delta (PPARd), PPARD (gene 5467) (UniProt Q03181). Kind of assay: ATG_PPARd_TRANS: Attagene TRANS-FACTORIAL HepG2 Assay for human Peroxisome Proliferator-activated Receptor delta (PPARd) (AID 2283002). Summed up: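 Transient HepG2 transfection (multiple GAL4-UAS RTUs, chimeric receptor-Gal4); 24 h dosing; total RNA → oligo(dT) RT → PCR → 6-FAM primer extension → HpaI cut → CE. Positive direction vs DMSO.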

In assay [17] the target is Retinoic acid receptor alpha (Homo sapiens) (UniProt P10276). Kind of assay: ATG_RARa_TRANS: Attagene TRANS-FACTORIAL HepG2 Assay for human Retinoic Acid Receptor alpha (RARa) (AID 2283005). A digest of the protocol: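 Reporter transcripts, measured by RT-PCR with fluorescent labeling and capillary electrophoresis after 24 h dosing, reflect activity of an exogenous human RARa–GAL4 fusion in transiently transfected HepG2. Fitted for increase relative to DMSO.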

In assay [18] the target is human RAR-related Orphan Receptor beta (RORb), RORB (gene 6096) (UniProt Q92753). Kind of assay: ATG_RORb_TRANS: Attagene TRANS-FACTORIAL HepG2 Assay for human RAR-related Orphan Receptor beta (RORb) (AID 2283010).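 As to AC50: potency for increased reporter mRNA meaning activation of RORb-Gal4 chimera.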 A digest of the protocol:
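HepG2 cells were transiently transfected with multiplexed GAL4-UAS reporter units expressing chimeric nuclear receptor–GAL4 proteins, then dosed for 24 h. Reporter mRNA was quantified by RT-PCR with fluorescent labelling and capillary electrophoresis; gain of signal was fitted relative to DMSO.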

For assay [19], the target named is human Retinoid X Receptor beta (RXRb), RXRB (gene 6257) (UniProt P28702). Kind of assay: ATG_RXRb_TRANS: Attagene TRANS-FACTORIAL HepG2 Assay for human Retinoid X Receptor beta (RXRb) (AID 2283013). Summed up:
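HepG2 cells transiently transfected with multiplexed reporter units driven by GAL4-UAS and exogenous chimeric NR-Gal4 proteins; treated 24 h. Reporter mRNA measured by RT-PCR, 6-FAM labelling and capillary electrophoresis; gain-of-signal fitted versus DMSO baseline.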

The target in assay [20] is human Thyroid Receptor alpha (THRa1), THRA (gene 7067) (UniProt P10827). The assay is described as follows: ATG_THRa1_TRANS: Attagene TRANS-FACTORIAL HepG2 Assay for human Thyroid Receptor alpha (THRa1) (AID 2283014). Summed up: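 First, HepG2 cells receive multiple GAL4-UAS reporter units and the chimeric receptor. They are then dosed for 24 h, after which RNA is reverse-transcribed, amplified, labelled, HpaI-cut and sized by capillary electrophoresis; gain relative to DMSO is scored.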

“And” between values parts separate entries of the source, which are not always exact repeats. Identical values can stand only once. Records with an inconclusive call do not appear. Some compounds were tested as several samples or in several runs, with calls that do not always agree. The source made the active and inactive calls. The calls were made as follows, unless noted: active = hit-call score of the fitted dose curve at least 0.9, where 1 is the maximum; inconclusive = response in the unintended direction; inactive = score below 0.9.

Chain of Nuclear receptor subfamily 1 group I member 2 (Homo sapiens) (O75469 whole entry, looked up, the tested form may be a part): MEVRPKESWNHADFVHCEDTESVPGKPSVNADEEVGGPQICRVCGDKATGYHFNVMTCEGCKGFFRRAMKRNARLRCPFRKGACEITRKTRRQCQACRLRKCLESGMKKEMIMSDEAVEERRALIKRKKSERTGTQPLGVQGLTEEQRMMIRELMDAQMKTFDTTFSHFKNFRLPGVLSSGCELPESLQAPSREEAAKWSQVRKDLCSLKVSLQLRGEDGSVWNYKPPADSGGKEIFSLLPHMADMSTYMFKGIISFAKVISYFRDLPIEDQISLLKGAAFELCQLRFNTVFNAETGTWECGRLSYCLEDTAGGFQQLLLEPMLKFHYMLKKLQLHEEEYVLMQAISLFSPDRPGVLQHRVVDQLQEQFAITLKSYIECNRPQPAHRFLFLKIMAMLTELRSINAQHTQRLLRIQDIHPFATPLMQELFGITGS
Chain of Retinoic acid receptor RXR-alpha (Homo sapiens) (P19793 whole entry, looked up, the tested form may be a part): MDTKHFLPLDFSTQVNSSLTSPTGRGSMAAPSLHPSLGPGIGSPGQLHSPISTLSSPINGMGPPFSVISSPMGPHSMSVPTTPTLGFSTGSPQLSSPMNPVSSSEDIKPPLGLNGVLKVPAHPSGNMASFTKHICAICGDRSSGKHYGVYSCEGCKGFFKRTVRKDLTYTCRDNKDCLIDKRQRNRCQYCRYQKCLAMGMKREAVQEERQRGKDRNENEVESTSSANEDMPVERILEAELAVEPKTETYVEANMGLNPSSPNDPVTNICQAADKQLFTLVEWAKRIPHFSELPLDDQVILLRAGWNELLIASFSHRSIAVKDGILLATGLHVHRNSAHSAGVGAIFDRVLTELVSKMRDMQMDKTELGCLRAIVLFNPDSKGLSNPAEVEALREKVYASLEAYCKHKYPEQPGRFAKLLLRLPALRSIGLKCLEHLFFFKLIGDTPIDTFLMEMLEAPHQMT
Chain of E-selectin (Homo sapiens) (P16581 whole entry, looked up): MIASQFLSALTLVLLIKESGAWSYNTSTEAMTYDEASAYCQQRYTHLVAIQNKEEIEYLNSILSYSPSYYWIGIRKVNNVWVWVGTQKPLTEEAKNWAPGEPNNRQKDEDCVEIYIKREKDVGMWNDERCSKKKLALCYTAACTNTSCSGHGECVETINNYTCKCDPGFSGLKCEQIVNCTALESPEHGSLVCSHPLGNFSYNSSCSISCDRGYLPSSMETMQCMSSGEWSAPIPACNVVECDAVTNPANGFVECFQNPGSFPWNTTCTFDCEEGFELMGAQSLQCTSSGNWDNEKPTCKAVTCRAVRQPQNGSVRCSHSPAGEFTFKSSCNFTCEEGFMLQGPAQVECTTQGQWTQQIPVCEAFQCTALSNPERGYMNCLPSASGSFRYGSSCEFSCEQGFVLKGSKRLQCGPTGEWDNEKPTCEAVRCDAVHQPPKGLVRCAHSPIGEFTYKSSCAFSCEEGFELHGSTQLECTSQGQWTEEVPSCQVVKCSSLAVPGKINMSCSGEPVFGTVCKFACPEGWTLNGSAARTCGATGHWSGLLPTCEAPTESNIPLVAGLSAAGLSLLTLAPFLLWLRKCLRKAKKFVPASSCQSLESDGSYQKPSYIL
Chain of human Thyroid Receptor alpha (THRa1), THRA (gene 7067) (P10827 whole entry, looked up, the tested form may be a part): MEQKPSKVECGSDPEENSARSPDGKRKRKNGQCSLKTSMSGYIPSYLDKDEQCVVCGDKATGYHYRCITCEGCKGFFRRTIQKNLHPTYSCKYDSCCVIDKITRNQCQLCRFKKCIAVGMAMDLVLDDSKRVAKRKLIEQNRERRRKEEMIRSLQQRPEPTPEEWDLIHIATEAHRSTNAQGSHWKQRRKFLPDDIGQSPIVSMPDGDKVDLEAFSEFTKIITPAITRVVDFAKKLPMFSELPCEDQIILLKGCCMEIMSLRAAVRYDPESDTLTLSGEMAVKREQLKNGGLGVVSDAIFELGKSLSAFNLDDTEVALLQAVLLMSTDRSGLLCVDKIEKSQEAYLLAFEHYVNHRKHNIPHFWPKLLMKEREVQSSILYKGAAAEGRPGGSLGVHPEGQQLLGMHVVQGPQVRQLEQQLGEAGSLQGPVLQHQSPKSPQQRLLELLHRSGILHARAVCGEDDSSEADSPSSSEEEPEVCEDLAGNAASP
Chain of human Peroxisome Proliferator-activated Receptor delta (PPARd), PPARD (gene 5467) (Q03181 whole entry, looked up, the tested form may be a part): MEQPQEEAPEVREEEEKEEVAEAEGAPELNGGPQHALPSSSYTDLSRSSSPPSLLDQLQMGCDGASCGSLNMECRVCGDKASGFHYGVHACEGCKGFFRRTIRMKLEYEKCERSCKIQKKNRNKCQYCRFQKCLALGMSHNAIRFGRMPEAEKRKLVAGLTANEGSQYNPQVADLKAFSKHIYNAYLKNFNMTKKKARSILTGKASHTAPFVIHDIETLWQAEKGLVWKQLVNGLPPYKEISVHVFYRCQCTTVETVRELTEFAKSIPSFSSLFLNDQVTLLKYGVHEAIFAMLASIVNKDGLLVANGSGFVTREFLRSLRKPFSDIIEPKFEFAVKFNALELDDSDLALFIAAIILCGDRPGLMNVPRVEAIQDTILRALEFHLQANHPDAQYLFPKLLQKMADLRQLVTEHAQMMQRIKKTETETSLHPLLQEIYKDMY
Chain of human RAR-related Orphan Receptor beta (RORb), RORB (gene 6096) (Q92753 whole entry, looked up, the tested form may be a part): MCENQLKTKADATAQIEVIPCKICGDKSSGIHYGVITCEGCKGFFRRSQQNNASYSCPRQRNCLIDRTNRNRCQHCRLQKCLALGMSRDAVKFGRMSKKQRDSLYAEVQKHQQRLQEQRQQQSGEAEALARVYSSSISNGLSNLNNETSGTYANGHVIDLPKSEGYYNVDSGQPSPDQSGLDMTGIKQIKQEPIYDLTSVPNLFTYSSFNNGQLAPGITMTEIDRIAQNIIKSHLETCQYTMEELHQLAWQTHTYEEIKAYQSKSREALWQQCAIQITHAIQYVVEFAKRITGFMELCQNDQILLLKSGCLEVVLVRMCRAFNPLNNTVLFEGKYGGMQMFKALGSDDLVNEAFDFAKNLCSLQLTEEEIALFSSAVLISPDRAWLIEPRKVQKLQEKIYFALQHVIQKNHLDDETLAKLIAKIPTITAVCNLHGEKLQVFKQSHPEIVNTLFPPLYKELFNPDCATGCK
Chain of human Peroxisome Proliferator-activated Receptor alpha (PPARa), PPARA (gene 5465) (Q07869 whole entry, looked up, the tested form may be a part): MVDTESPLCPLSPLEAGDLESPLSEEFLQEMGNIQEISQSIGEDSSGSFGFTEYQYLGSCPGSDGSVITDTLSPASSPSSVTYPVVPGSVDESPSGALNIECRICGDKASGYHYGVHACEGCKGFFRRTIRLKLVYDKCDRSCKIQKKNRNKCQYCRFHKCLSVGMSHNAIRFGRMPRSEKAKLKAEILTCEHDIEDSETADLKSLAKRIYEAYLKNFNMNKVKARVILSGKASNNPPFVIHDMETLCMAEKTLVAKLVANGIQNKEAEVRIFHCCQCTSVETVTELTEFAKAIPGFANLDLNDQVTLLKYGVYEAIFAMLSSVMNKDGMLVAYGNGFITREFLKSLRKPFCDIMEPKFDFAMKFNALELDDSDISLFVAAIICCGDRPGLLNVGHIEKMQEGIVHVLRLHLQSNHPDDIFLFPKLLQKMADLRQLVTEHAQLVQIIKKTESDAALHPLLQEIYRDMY
Chain of Peroxisome proliferator-activated receptor gamma (Homo sapiens) (P37231 whole entry, looked up): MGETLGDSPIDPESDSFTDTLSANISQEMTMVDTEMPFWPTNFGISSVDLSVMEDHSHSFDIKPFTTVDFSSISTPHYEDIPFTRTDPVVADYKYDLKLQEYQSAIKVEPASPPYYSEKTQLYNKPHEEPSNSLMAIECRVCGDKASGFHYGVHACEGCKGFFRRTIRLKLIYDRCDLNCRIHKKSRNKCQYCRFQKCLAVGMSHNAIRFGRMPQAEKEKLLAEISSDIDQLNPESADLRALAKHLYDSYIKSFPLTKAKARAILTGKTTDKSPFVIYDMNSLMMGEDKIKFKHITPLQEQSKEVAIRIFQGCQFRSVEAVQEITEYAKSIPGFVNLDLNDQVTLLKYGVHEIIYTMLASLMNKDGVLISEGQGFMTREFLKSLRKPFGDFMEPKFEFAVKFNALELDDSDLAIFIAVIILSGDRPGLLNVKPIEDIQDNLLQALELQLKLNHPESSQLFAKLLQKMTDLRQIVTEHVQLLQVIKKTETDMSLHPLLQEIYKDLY
Chain of human Retinoid X Receptor beta (RXRb), RXRB (gene 6257) (P28702 whole entry, looked up, the tested form may be a part): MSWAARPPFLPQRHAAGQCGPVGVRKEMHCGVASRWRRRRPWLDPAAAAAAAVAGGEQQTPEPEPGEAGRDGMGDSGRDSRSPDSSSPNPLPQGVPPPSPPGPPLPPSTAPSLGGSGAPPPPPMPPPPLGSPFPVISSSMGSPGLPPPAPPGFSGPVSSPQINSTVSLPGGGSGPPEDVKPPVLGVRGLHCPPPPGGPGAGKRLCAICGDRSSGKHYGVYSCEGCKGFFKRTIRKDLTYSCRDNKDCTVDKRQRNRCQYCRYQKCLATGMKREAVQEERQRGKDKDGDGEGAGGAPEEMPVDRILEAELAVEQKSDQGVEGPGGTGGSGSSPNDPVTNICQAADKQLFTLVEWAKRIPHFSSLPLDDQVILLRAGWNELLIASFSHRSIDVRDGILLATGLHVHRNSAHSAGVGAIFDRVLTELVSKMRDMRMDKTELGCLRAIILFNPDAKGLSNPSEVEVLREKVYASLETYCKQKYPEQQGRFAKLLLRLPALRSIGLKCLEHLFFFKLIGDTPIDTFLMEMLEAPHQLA
Chain of human Retinoic Acid Receptor gamma (RARg), RARG (gene 5916) (P13631 whole entry, looked up, the tested form may be a part): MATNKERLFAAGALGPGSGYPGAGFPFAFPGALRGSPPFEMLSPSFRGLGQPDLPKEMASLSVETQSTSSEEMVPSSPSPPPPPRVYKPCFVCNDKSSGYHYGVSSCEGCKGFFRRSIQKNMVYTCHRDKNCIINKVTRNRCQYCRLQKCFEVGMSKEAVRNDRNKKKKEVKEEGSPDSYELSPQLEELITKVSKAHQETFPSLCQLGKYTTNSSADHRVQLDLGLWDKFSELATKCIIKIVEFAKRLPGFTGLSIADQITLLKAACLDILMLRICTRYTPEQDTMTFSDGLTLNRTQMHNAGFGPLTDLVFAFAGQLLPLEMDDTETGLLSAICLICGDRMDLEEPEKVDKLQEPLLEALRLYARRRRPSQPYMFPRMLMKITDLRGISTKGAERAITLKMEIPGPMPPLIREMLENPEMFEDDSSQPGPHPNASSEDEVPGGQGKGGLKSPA

Take `O=C(O)Cn1c(=O)n(Cc2ccc(Br)cc2F)c(=O)c2ccc(Cl)cc21`: the outcome in [1], in [2], in assay [3], in [6], in assay [7] and in assay [8] was inactive. The result in assay [9], in assay [10], in [11], in assay [12], in assay [13] and in assay [14] was inactive. Moreover, the result in [15] was inactive. Besides, the values for the half-maximal activity concentration (AC50) in assay [4] and in assay [5] were 6.18 µM (active) and 11 µM (active), respectively.
In the case of `O=c1c(-c2ccc(O)cc2)coc2cc(O)cc(O)c12`, the concentration at half-maximal activity (AC50) in assay [1] is 24.2 µM (active) and 100 µM (active) and 25.6 µM (active); in assay [3] it was 8.1 µM (active); in assay [4] it was 32.7 µM (active) [middle of 4 runs]; in assay [5] it was 24.2 µM (active); in assay [18], 27.4 µM (active); in assay [7], 26.5 µM (active). For the same compound, the half-maximal activity concentration (AC50) in assay [19] was 25.2 µM (active) and 27.2 µM (active); in [11], 25.3 µM (active); in [12], 8.42 µM (active); in assay [13], 21.1 µM (active). Besides, the outcome in assay [16], in assay [17], in assay [5], in assay [6], in assay [18] and in assay [7] was inactive. In addition, the result in assay [8], in [19], in [20], in assay [9] and in assay [15] was inactive.
For `CC(C)(C)c1csc(-c2cc3cc(OCc4ccccc4CC(=O)O)ccc3o2)n1`, the outcome in assay [1], in assay [16], in assay [2], in assay [5], in assay [8] and in [9] was inactive. The concentration at half-maximal activity (AC50) was 18.1 µM (active) in assay [3]; 10 µM (active) in assay [10]; 21.6 µM (active) in assay [11]; 22.6 µM (active) in assay [12]; 17.3 µM (active) in assay [13]; 18.4 µM (active) in assay [14].

As usually defined, the AC50 is the midpoint of the concentration-response curve, whichever way the signal moves.
